The structures appear in SMILES notation. Values joined by “and” are separate entries in the source; they are usually repeats but may differ in a detail not shown here. Equal values may be shown once. Records with an inconclusive call do not appear. A number with no mark means an inactive call. Active and inactive are the calls of the source. The call rests on the fitted dose curve; in most records, active means well fitted inhibition curve with a large enough effect; inconclusive means small, poorly fitted or top-dose-only effect; inactive means flat fitted curve, though single readings scatter.
On the % scale 0 is the no-effect control and ±100 the full control effect; potency means the concentration at half of the fitted maximal effect.

This test relates to KB-3-1. The test can be described thus: Cytotoxic Profiling of Annotated Libraries Using Quantitative High-Throughput Screening (AID 1296008). Further: nearly all actives have a fitted effect of over 60% in size. The settings on record: Five cell lines viability, CellTiter-Glo ATP luminescence, 48-72 h; max response: stronger effect = lower value. From the text: Cell-based phenotypic screening is a commonly used approach to discover biological pathways, novel drug targets, chemical probes and high-quality hit-to-lead molecules. Many hits identified from high-throughput screening campaign are ruled out through a series of follow-up potency, selectivity/specificity, and cytotoxicity assays. Prioritization of molecules with little or no cytotoxicity for a more in-depth downstream evaluation influence the future direction of projects, so cytotoxicity profiling of the screening libraries at early stage is essential for increasing the likelihood of candidate success. […] For the annotated library, we also examined the primary targets and mechanistic pathways regularly associated with cell death. To our knowledge, this is the first study to use high-throughput screening to profile large libraries for cytotoxicity assessment in both normal and cancer cell lines. In summary, the results generated here constitutes a valuable resource for the scientific community and provides insight on identifying cytotoxic compounds with particular mechanisms of action, and prioritizing compounds with suitable cytotoxicity profile for further evaluation.
A pintool (Kalypsys) was used to transfer 23 nL of compound solution to the 1536-well assay plates. After 48 or 72 hr incubation at 37 degree Celsius, 5% CO2 and 95% humidity, 2.5 uL of CellTiter-Glo (Promega) was dispensed into each well using a dispenser (Aspect Automation, St. Paul, MN) with solenoid valves (Lee Valves, Westbrook CT). Plates were left at room temperature for 10 min before imaging the ATP-coupled luminescence using a ViewLux microplate imager (PerkinElmer, Waltham, MA).
On the technique in general: In ATP-based viability assays light output follows the ATP content of the culture.
Regarding `OC1(CN2CCC(COc3noc4cccc(O[C@@H]5CCOC5)c34)CC2)CCOCC1`, the max response is 2.03%. On to `CCNC1(C(N)=O)CCN(c2ncnc3c2nc(-c2ccccc2Cl)n3-c2ccc(Cl)cc2)CC1`, for which the max response was 6.15%.

Regarding `C=CCC1=C[C@]2(OC)[C@H](C)[C@@H](c3ccc4c(c3)OCO4)O[C@]2(OC)CC1=O`, the max response is -2.11%. For `CCC(=O)OCC(=O)[C@@]1(OC(=O)CC)[C@@H](C)C[C@H]2[C@@H]3CCC4=CC(=O)C=C[C@]4(C)[C@@]3(Cl)[C@@H](O)C[C@@]21C`, the max response was -12.3%. As for `COc1ccc2cc3c(NC(=O)c4ccco4)nn(C)c3nc2c1`, the Potency was 13 µM (active). On to `COc1c(C(C)C)c(O)c(O)c2c1C(OC)[C@H]1OC(=O)[C@@]23CCCC(C)(C)[C@H]13` (stereo not given in full), for which the call was inactive.

For the molecule `C=C1C(=O)O[C@@H]2/C=C(\CO)CC/C=C(\CO)[C@H](OC(C)=O)C(OC(=O)C(C)CC)C12` (stereo not given in full), the result was inactive. Turning to `Cc1[nH]c2ccccc2c1CCNCc1ccc(/C=C/C(=O)NO)cc1`, the Potency was 0.082 µM (active). For `C/C=C(\C)C(=O)O[C@H]1C=CC(=O)O[C@H]1/C=C/[C@@H](O)[C@H](C)O`, the max response was -19.4%. On the same count and under the same terms, the same measure for `NCCCNCCCCNC(=O)C(O)NC(=O)CCCCCCN=C(N)N` (stereo not given): -11.3%; for `C=CC(C)(C)c1[nH]c2ccccc2c1C[C@@H]1NC(=O)[C@H](C)NC1=O`: 3.23%; for `COc1cc(C(=O)NC(=S)Nc2cccc(NC(=O)c3ccccc3)c2)cc(OC)c1OC`: 6.94%. As to `CCC(CC)(NC(=O)C(C)C)C(=O)N[C@@H](CCCN=C(N)N)C(=O)NC1(C(=O)NC(c2ccc(F)cc2)c2ccc(F)cc2)CCCC1`, the max response was 7.28%. Consider `CC(=O)O[C@H]1CC[C@]2(C)[C@H]3CC[C@]4(C)Oc5oc(C)cc(=O)c5C[C@H]4[C@]3(C)CC[C@H]2C1(C)C`, for which the outcome was inactive. On to `C[C@]12CC[C@@H]3c4ccc(OS(=O)(=O)O)cc4CC[C@H]3[C@@H]1CCC2=O`, for which the max response is 3.98%. Consider `Nc1nc2c(ncn2C2OC3COP(=O)(O)OC3C2O)c(=O)[nH]1` (stereo not given), for which the max response was 9.92%. Same read-out and setting: the result for `C=CS(=O)(=O)O` reads -7.41%. `CCCN1CCC=C(c2cc(-c3ccc(C)cc3)no2)C1`: the max response is 9.64%. In the case of `C=C1CC[C@H]2C(=C)CC[C@H]3C(=C)C(=O)O[C@@H]3[C@@H]12`, the max response is -8.05%. For `COC1CCN(C(=O)c2cc(Cc3n[nH]c(=O)c4ccccc34)ccc2F)CC1`, the max response is -17.5%. The same measure, in the same setting: the result for `COC1C=C(C)C(O)(CO)C2(C)CCCC(C)(C)C12` (stereo not given) reads 2.43%; that for `COc1cc2ncnc(Oc3ccc(CC(=O)Nc4cnn(C(C)C)c4)cc3)c2cc1OC`, 0.878%. The same measure, in the same setting: the same measure for `CC(=O)O[C@@H]1[C@@H](O)[C@H](O[C@@H]2[C@@H](O)[C@@H](O)[C@H](O[C@H]3[C@H](O[C@H]4[C@H](O[C@H]5CC[C@@]6(C)C(CC[C@]7(C)C6CC=C6[C@@H]8CC(C)(C)CC[C@]8(C(=O)O)CC[C@]67C)[C@]5(C)CO)O[C@H](CO)[C@@H](O)[C@@H]4O)OC[C@@H](O)[C@@H]3O)O[C@H]2C)OC[C@H]1O` (stereo not given in full): 9.51%. In the case of `CON=C1C[C@]2(C[C@@H]3C[C@@H](C/C=C(\C)C[C@@H](C)/C=C/C=C4\CO[C@@H]5[C@H](O)C(C)=C[C@@H](C(=O)O3)[C@]45O)O2)O[C@H](/C(C)=C/C(C)C)[C@H]1C`, the Potency was 20.6 µM (active).

Regarding `O=S(=O)(NCc1ccccn1)c1ccc(Br)c2ccccc12`, the max response is 0.961%. In the case of `COc1ccc(NC(=O)c2ccc(-c3ccc(C(=N)N)cc3C)cc2)cc1N1CCN(C)CC1`, the max response is -9.57%. As to `NCCCC[C@H](NC(=O)[C@@H]1CCCN1C(=O)[C@@H]1CSSC[C@H](N)C(=O)N[C@@H](Cc2ccc(O)cc2)C(=O)N[C@@H](Cc2ccccc2)C(=O)N[C@@H](CCC(N)=O)C(=O)N[C@@H](CC(N)=O)C(=O)N1)C(=O)NCC(N)=O`, the max response is 0.366% and -14.6%. As to `COc1ccc([C@H]2Cc3cccc(O)c3C(=O)O2)cc1OC`, the max response is 2.52%. As to `C=C1C(=O)OC2/C=C(\C)CC/C=C(\C)CC(OC(C)=O)C12` (stereo not given), the max response is 3.33%.

As to `Clc1ncoc1-c1c[nH]c2ccccc12`, the max response was 7.62%. `CC(=O)OC1CC2(C)C(CCC(C)C23Cc2c(O)cc(CO)c(C=O)c2O3)C(C)(C)C1O` (stereo not given): the max response was 1.75%. Still for that read-out and setting: the result for `COc1cc(CCO)ccc1O[C@@H]1O[C@H](CO)[C@@H](O)[C@H](O)[C@H]1O` reads 7.87%; that for `Cc1cnn(-c2ccccc2)c1NC(=O)COCc1ccccc1`, 3.83%; that for `Cc1cc(OCCCS(C)(=O)=O)cc(C)c1-c1cccc(COc2ccc3c(c2)OCC3CC(=O)O)c1` (stereo not given), -3.22%.

With `CC(CC(c1ccccc1)c1ccccc1)NC(C)(C)C` (stereo not given), the max response was -0.893%. With `Nc1c(CC(=O)O)cccc1C(=O)c1ccccc1`, the max response was -7.36% and -8.46%. Consider `COC(=O)C[C@](O)(CCCC(C)(C)O)C(=O)O[C@@H]1C(OC)=CC23CCCN2CCc2cc4c(cc2[C@H]13)OCO4` (stereo not given in full), for which the Potency is 0.058 µM (active).

With `Nc1c(S(=O)(=O)c2ccccc2)c2nc3ccccc3nc2n1-c1ccc(F)cc1`, the max response is 9.53%. For `CCCCOC(=O)NS(=O)(=O)c1sc(CC(C)C)cc1-c1ccc(Cn2ccnc2)cc1`, the max response was -13.1%.

On to `O=c1[nH]c2cccc(N3CCN(Cc4ccc(-c5ccccc5)cc4)CC3)c2o1`, for which the max response was -24.1%.

For the origin of these results see PubChem BioAssay (NCATS).
